Laboratory results reported in PubChem BioAssay (NCATS).
Potency and affinity values are given separately. Values without a mark were called inactive. How the calls were made is not given here.

Settings: Ebola virus entry assay, green fluorescence channel
Further: 0% is about no effect.

Row | SMILES | efficacy
1 | Nc1nc(N)nc(-c2cc(Cl)ccc2Cl)n1 | -23.5%
2 | CC(C)c1c(CN(C)C(C)Cc2ccccc2)n(C)n(-c2ccccc2)c1=O (centres undefined) | -15%
3 | CC(NN)c1ccccc1 (centres undefined) | -30%
4 | CC(=O)[C@@]1(O)CC[C@H]2[C@@H]3C[C@H](C)C4=CC(=O)C=C[C@]4(C)[C@@]3(F)[C@@H](O)C[C@@]21C | -18.9%
5 | CN1N=C(C(N)=O)CCC1=O | -14%
6 | O=C(CN1CCNCC1)NC1CCCCC1 | 48.3%
7 | CC(CN(C)C)C(C)(O)Cc1ccc(Cl)cc1 (centres undefined) | 33.9%
8 | Cc1scc2c1N(C(=O)CN1CCN(C)CC1)c1ccccc1NC2=O | 20.4%
9 | O=C(O)c1ccc(S(=O)(=O)N(Cl)Cl)cc1 | -27.5%
10 | O=C(O)C(S)C(S)C(=O)O (centres undefined) | -24.2%
11 | N#C[C@H]1C[C@H]2C[C@@H]2N1C(=O)[C@@H](N)C12CC3CC(CC(O)(C3)C1)C2 | -19.1%
12 | Cc1ncc(CO)c(CN)c1O | -11.8%
13 | CCN(CC)CCNC(=O)c1ccc(N)cc1 | -17.1%
14 | CCC(C)C(C)(COC(N)=O)COC(N)=O (centres undefined) | 12.3%
15 | CC(C)[N+](C)(C)CC(O)COc1cccc2ccccc12 (centres undefined) | -28.5%
16 | COP(=O)(OC)OC(c1ccc(Cl)cc1)P(=O)(OC)OC (centres undefined) | -15.4%
17 | Nc1ncnc2c1ncn2Cc1c(F)cccc1Cl | -22.1%
18 | CCCCC(CC)CN1CN(CC(CC)CCCC)CC(C)(N)C1 (centres undefined) | -31.6%
19 | COc1cc(C(=O)N2CCOCC2)cc(OC)c1OC | -19.5%
20 | N#CSCC(=O)O | -33.9%

Row | SMILES | efficacy
21 | CCCCOC(=O)c1ccc(N)cc1 | 12.8%
22 | Cc1c(C(=O)O)c(O)cc2c1C(=O)c1c(O)c([C@@H]3O[C@H](CO)[C@@H](O)[C@H](O)[C@H]3O)c(O)c(O)c1C2=O | -19.5%
23 | O=C(O)CNC(=O)c1ccccc1 | -32.2%
24 | COC(=O)CCCCC(CCSS/C(CCO)=C(\C)N(C=O)Cc1cnc(C)nc1N)SC(C)=O (centres undefined) | -13.6%
25 | C[C@]12CC[C@@H]3c4ccc(OC(=O)N(CCCl)CCCl)cc4CC[C@H]3[C@@H]1CC[C@@H]2O | -12.5%
26 | CC(C)=CCC1C(=O)N(c2ccccc2)N(c2ccccc2)C1=O | -18%
27 | Cc1cc(O)cc2c1O[C@](C)(CCC[C@H](C)CCC[C@H](C)CCCC(C)C)CC2 | -22.5%
28 | Oc1ccccc1-c1nnco1 | 7.99%
29 | CCOC(=O)c1ccc(OCCN2C[C@H](O)[C@@H](O)[C@H](O)[C@H]2CO)cc1 | -12.9%
30 | CC(=O)NS(=O)(=O)c1ccc(N)cc1 | 10.9%
31 | O=c1[nH]c(=O)n([C@H]2CCCO2)cc1F | -34.9%
32 | Cn1cc(S(C)=O)c(=O)c2ccc(F)cc21 (centres undefined) | -15.1%
33 | CCCCOC(=O)CC(CC(=O)OCCCC)(OC(C)=O)C(=O)OCCCC | 21.9%
34 | C[N+](C)(C)CCCCCC[N+](C)(C)C | -15%
35 | CCCCCCCCCCCCSCCOCCO | -41.3%
36 | CCc1oc2ccccc2c1C(=O)c1cc(I)c(O)c(I)c1 | -12%
37 | Nc1ccc(S(=O)(=O)NCc2ccccc2)cc1 | 27.6%
38 | C[C@H]1[C@@H]2Cc3ccc(O)cc3[C@@]1(C)CCN2C | 67.4%
39 | CCCCCC(C)N (centres undefined) | -23%
